High-throughput results: PubChem, Broad Institute
Shown are actives, neighbours in structure and some others; about 2.1% of the full set was active somewhere.
YB-1 expr inh: YB-1 expression inhibition | U2OS, qRT-PCR YB-1 vs CDIP delta delta Cp, 16 h; stronger effect = higher value; zero = DMSO, each unit about twofold | delta delta Cp (YB-1 minus CDIP) (concentration not given with the values) | 0.37% of 30,000 active;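 active = delta delta Cp rounded down to an integer at or above 3, about 3 SD of DMSO wells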;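 note: higher means less YB-1 transcript or more CDIP transcript relative to DMSO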
PD-1 reverse act: reversal of PD-1 mediated T-cell inhibition; primary human CD4 T cells, PD-L1 beads, CellTiter-Glo 96 h; activation, % (no concentration beside the values); 29,000 tested, under 10 active; AID 2316; call rule not given here
U2OS ROS induce: raises reactive oxygen species in U2OS cancer cells; U2OS ROS induction, H2DCF-DA fluorescence; ROS induction (% of piperlongumine), % at 10 µM; 2% of 46,000 active; AID 624156; in the data active = ROS induction above about 79%, passing the limit was not always enough
A number is an active result; i = inactive; nt = no result given.

SMILES	YB-1 expr inh	PD-1 reverse act	U2OS ROS induce
C[C@H](CO)N1C[C@H](C)[C@@H](CN(C)C(=O)Nc2ccc(F)cc2)Oc2c(NS(=O)(=O)c3cccs3)cccc2C1=O	i	i	i
O=C(c1nc2ccccc2[nH]1)N1CCOCC1	nt	nt	i
C=CC[C@@]12N=C(c3ccc(OCCCO)cc3)O[C@@H]1c1ccccc1CN(CCS(=O)(=O)c1ccccc1)C2=O	i	nt	i
C[C@@H]1CCCCO[C@@H](CN(C)CC2CC2)[C@@H](C)CN([C@H](C)CO)C(=O)c2cc(NS(=O)(=O)c3ccc(F)cc3)ccc2O1	i	nt	i
C[C@@H]1CN([C@H](C)CO)C(=O)Cc2cc(NS(=O)(=O)c3ccccc3)ccc2O[C@H]1CN(C)C(=O)Nc1cccc2ccccc12	i	i	98
COc1cc(C[C@H]2C(=O)OC[C@@H]2Cc2ccc(O[C@@H]3O[C@H](CO)[C@@H](O)[C@H](O)[C@H]3O)c(OC)c2)ccc1O	i	i	i
Cc1ccc2c(c1)c1c(n2CC(O)CN2CCOCC2)C(=O)CCC1 (centres undefined)	nt	i	i
O=C1O[C@@H](c2ccccc2)[C@@H](c2ccccc2)N2[C@@H](c3ccc(OCCO)cc3)[C@]3(C(=O)Nc4ccc(C#CC5=CCCCC5)cc43)[C@@H](C(=O)O)[C@H]12	i	nt	159.2
C=CC[C@@]12N=C(c3ccc(OCCCO)cc3)O[C@@H]1c1ccccc1CN(Cc1ccccc1)C2=O	i	nt	i
CC1(C)CC(=O)c2cc(C(=O)NCCCN3CCOCC3)c(=O)n(-c3ccccc3)c2C1	nt	i	i
O=C(O)CCC(=O)N1N=C(c2c(-c3ccccc3)c3cc(Cl)ccc3[nH]c2=O)CC1c1ccccc1 (centres undefined)	nt	i	i
C[C@@H]1CN([C@@H](C)CO)C(=O)Cc2cc(NS(=O)(=O)c3ccccc3)ccc2O[C@@H]1CN(C)C(=O)Nc1cccc2ccccc12	i	i	i
C=CCNC(=O)[C@H]1[C@@H]2C(=O)O[C@@H](c3ccccc3)[C@@H](c3ccccc3)N2[C@@H](c2ccccc2OCCO)[C@]12C(=O)Nc1ccc(C#Cc3ccc(OC)cc3)cc12	i	nt	i
CC(C)NC(=O)N(C)C[C@@H]1Oc2ncc(/C=C/c3ccccc3)cc2C(=O)N([C@H](C)CO)C[C@@H]1C	i	nt	i
C[C@H](CO)N1C[C@H](C)[C@H](CN(C)C(=O)Nc2cccc3ccccc23)Oc2ncc(-c3cccc(C(F)(F)F)c3)cc2C1=O	i	nt	109
C=CC[C@]12N=C(c3ccc(OCCCO)cc3)O[C@H]1c1ccccc1CN(CCS(=O)(=O)c1ccccc1)C2=O	i	nt	i
CCCCC(=O)N1c2ccccc2NC2=C(C(=O)CCC2)C1c1ccccc1 (centres undefined)	nt	nt	i
Cc1nc(-c2ccccc2)sc1C(=O)C1C(=O)C(=O)N(CCCN2CCOCC2)C1c1ccco1 (centres undefined)	nt	i	i
N#CC1=C(N)C(C#N)(C#N)C2(C(=O)N(Cc3ccccc3)c3ccccc32)C2CCCC=C12 (centres undefined)	i	i	127
CC(C)NC(=O)N(C)C[C@@H]1Oc2ccc(NS(=O)(=O)c3ccc(Cl)cc3)cc2C(=O)N([C@H](C)CO)C[C@H]1C	i	i	i
COc1cc(NC(=O)COc2cc(C)c(Cl)c(C)c2)ccc1NC(=O)c1cc2ccccc2o1	nt	nt	i
CC(C)NC(=O)c1ccc2c(=O)n(Cc3ccco3)c(=S)[nH]c2c1	nt	nt	i
CN(C(=O)CSc1nc(N)c2c3c(sc2n1)CSC(C)(C)C3)c1ccccc1	nt	i	122
COC(=O)c1ccc(-c2ccco2)n1CC(=O)NC(C)C	nt	nt	i
O=C(O)CC1(CC(=O)Nc2ccc(Cl)cc2)CCCC1	nt	nt	i
SMILES	YB-1 expr inh	PD-1 reverse act	U2OS ROS induce
O=C(NCc1ccco1)c1ccc(Cn2c(=S)[nH]c3ccc(Br)cc3c2=O)cc1	nt	nt	81
C[C@@H]1CCCCO[C@H](CN(C)C)[C@@H](C)CN([C@H](C)CO)C(=O)c2cc(NS(=O)(=O)c3ccc(F)cc3)ccc2O1	i	nt	93
C=CCN1C(=O)[C@@]2(O[C@@H](CCO)[C@H]([Si](C)(C)c3ccc(OC)cc3)[C@H]2C)c2cc(I)ccc21	i	nt	93.6
O=C(CSCc1ccc(F)cc1)NC1CCCCC1	nt	nt	i
CCOC(=O)c1c(COC(C)=O)n(C)c2cc(Br)c(OC)cc12	i	i	i
CC(=O)N1N=C(c2c(-c3ccccc3)c3cc(Cl)ccc3[nH]c2=O)CC1c1ccco1 (centres undefined)	nt	nt	109
CCc1c(C)sc(NC(=S)Nc2cnccn2)c1C(=O)OC	nt	i	i
C[C@@H]1CN([C@@H](C)CO)C(=O)c2cc(NC(=O)CCCN(C)C)ccc2O[C@H]1CN(C)Cc1ccc(-c2ccccc2)cc1	i	i	i
